Screening results deposited in PubChem BioAssay by several laboratories.
In the library only some 5.2% were active in any assay of this set; here they are far more common.
NR3A LBD binder: NR3A (human) ligand-binding domain modulation. Tm shift relative to glycine control, % at 25 µM. NR3A LBD differential scanning fluorimetry, Tm shift; 0% = protein alone, 100% = glycine-bound protein. 340,000 compounds, 2.5% hits. AID 1259313;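 active = melting temperature shift of at least 10% of the positive control shift, at one fixed dose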
NadD inh: inhibitors of Staphylococcus aureus NadD; inhibition, % at 20 µM; AID 602399; 360,000 compounds, 0.78% hits; purified NadD enzyme, colorimetric absorbance read-out; in the data active = inhibition above about 26%
Vif inh: blocks HIV Vif function; HEK293T cells, Vif self-association by quenched fluorescence, imaging, 24 h; inhibition, % at 7.49 µM; 340,000 compounds, 0.35% hits; AID 602346; in the data active = inhibition above about 50%, passing the limit was not always enough; inconclusive = no clear call, values can overlap the other calls; inactive = below about 31%
SKN-1 inh: C. elegans SKN-1 inhibition; C. elegans VP596 Pgst-4::GFP/RFP ratio, acrylamide-induced, 24 h; inhibition, % at 21.8 µM; 360,000 compounds, 0.49% hits; AID 624304;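 active = interference check ratio from 0.5 to 1.5 plus GFP to RFP signal ratio inhibition reaching or exceeding a fixed threshold, cut at about 30% in these data, passing the limit was not always enough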
esBAF inh: blocks esBAF chromatin remodeling in mouse ES cells; Bmi1-luciferase knock-in reporter, 24 h; 100% = twice the neutral-well signal; reporter increase, % at 12.5 µM; 350,000 compounds, 2% hits; in the data active = activation above about 40%; inconclusive = no clear call, values can overlap the other calls;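 also: 0% = median of the plate's neutral control wells and 100% = double that signal; a rise in the Bmi1 reporter signal indicates esBAF inhibition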
SMARCA2 act: increases SMARCA2 function in MMTV reporter cells; 370,000 compounds, 1% hits; activation, % at 9.1 µM; MG213 cells, MMTV-luciferase reporter, dexamethasone, overnight; in the data active = activation above about 7.8%;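 also: 0% = vehicle wells and 100% = reference activator wells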
Active calls of the source: *; ? = inconclusive; / = no result shown.

SMILES	NR3A LBD binder	NadD inh	Vif inh	SKN-1 inh	esBAF inh	SMARCA2 act
C[C@H]1CN([C@@H](C)CO)S(=O)(=O)c2ccc(-c3ccccc3)cc2O[C@H]1CN(C)Cc1ccccc1	/	/	/	/	-15	/
C[C@@H]1CN([C@H](C)CO)S(=O)(=O)c2ccc(C3=CCCC3)cc2O[C@@H]1CN(C)C	/	/	/	/	-2	/
CC(NC(=O)C(CC(=O)OC(C)(C)C)NC(=O)OC(C)(C)C)C(N)=O (stereo not given)	1	4	55*	-13	-1	-3
O=C(Nc1cccc(-c2cn3ccsc3n2)c1)c1ccccc1	21*	1	-1	12	20	2
O=C(N/N=C/C=C/c1ccccc1)c1ccncc1	25*	3	-4	-16	/	-3
S=C(NCCc1cccc(Cl)c1)NC1CCCCC1	12*	1	-2	3	66*	6
O=S(=O)(Nc1ccc(-n2cccc2)cc1)c1ccc(Cl)c(Cl)c1	35*	-5	-9	14	1	-4
C[C@@H]1CN([C@H](C)CO)S(=O)(=O)c2ccc(-c3cccnc3)cc2O[C@@H]1CN(C)C(=O)NC1CCCCC1	/	/	/	/	1	/
CC(C)CCNC(=O)CCc1nnc(COc2ccccc2)o1	-1	-3	86*	-9	/	1
C[C@@H]1CCCCO[C@@H](CN(C)S(=O)(=O)c2cn(C)cn2)[C@H](C)CN([C@@H](C)CO)C(=O)c2cc(NS(=O)(=O)c3cccs3)ccc2O1	/	/	/	/	3	/
CCN1C/C(=C\c2cccc([N+](=O)[O-])c2)C(=O)/C(=C/c2cccc([N+](=O)[O-])c2)C1	-2	20	70*	8	/	-3
CN(C)CCCNC(=O)C[C@H]1CC[C@H](NS(=O)(=O)c2ccc(F)cc2)[C@@H](CO)O1	/	/	/	/	2	/
CC(=O)Nc1ccc2c(c1)C(=O)N(C)[C@H]1CC[C@@H](CC(=O)NCc3ccc4c(c3)OCO4)O[C@@H]1CO2	/	/	/	/	-4	/
C[C@@H](NC(=O)C[C@H]1C[C@H]2c3cc(NC(=O)NC4CCCC4)ccc3O[C@H]2[C@H](CO)O1)c1ccccc1	/	/	/	/	-3	/
Cc1ccc(NC(=O)Nc2ccc3c(c2)C(=O)OC3)cc1Cl	24*	-1	-6	15	/	-1
C[C@@H]1CN([C@H](C)CO)C(=O)c2cc(NC(=O)C3CCCCC3)ccc2O[C@@H](C)CCCCO[C@H]1CN(C)C(=O)c1ccccc1	/	/	/	/	6	/
O=C(c1ccc(C#Cc2ccccc2)o1)N1CCN(c2ccccn2)CC1	-7	4	3	8	1	-4
c1ccc(-c2noc(CCC3CCCC3)n2)cc1	-2	0	-3	5	?	-1
C[C@@H]1CCCCO[C@@H](CN(C)C(=O)Cc2ccccc2)[C@H](C)CN([C@@H](C)CO)C(=O)c2cc(NS(=O)(=O)c3ccc(F)cc3)ccc2O1	/	/	/	/	4	/
Cc1cc(C)cc(NC(=O)Nc2ccc(NC(=O)c3ccccc3O)cc2)c1	25*	1	4	-11	2	-4
COC(=O)c1sc(NC(=S)NNC(=O)c2c(Br)c(C)nn2C)c(C(=O)OC)c1C	12*	10	-1	-3	/	1
Cc1cccc(-n2c(C)nc3cc(C(=O)N4CCOCC4)ccc32)c1	-2	3	-2	9	24	-1
O=C(CN1c2ccccc2Sc2ccccc21)N/N=C/c1ccc([N+](=O)[O-])cc1	32*	22	-20	-12	/	-4
Cc1ccc(C(=O)NC(=S)Nc2c(C)ccc3nsnc23)cc1	11*	3	4	-3	/	2
O=C(NN1C(=O)C2C(c3ccccc3)C=CC(c3ccccc3)C2C1=O)c1cccc(Br)c1 (stereo not given)	20*	10	-1	11	/	0
SMILES	NR3A LBD binder	NadD inh	Vif inh	SKN-1 inh	esBAF inh	SMARCA2 act
COC(=O)C(CC(=O)c1ccccc1)CC(=O)c1ccccc1	0	-11	-2	-7	53*	4
CCCc1c(C(=O)N/N=C/c2cccc(OCc3ccc(F)cc3)c2)nnn1-c1nonc1N	35*	28	-2	6	5	-3
Cc1cc(C)cc(NC(=O)c2sc3nc(C)cc(C)c3c2N)c1	-3	7	-7	2	70*	4
Clc1ccc(-c2cn3c(n2)SCC3)cc1	1	-1	-6	5	56*	2
O=C(N[C@H]1CC[C@@H](CCn2cc(-c3ccccn3)nn2)O[C@H]1CO)c1cccnc1	/	/	/	/	-3	/
CNC(=O)C[C@@H]1CC[C@H]2[C@@H](COc3ccc(NC(=O)Nc4cccc(Cl)c4)cc3C(=O)N2C)O1	/	/	/	/	1	/
CC1OC(OCC2OC(Oc3c(-c4ccc(O)cc4)oc4cc(O)cc(O)c4c3=O)C(O)C(O)C2O)C(O)C(O)C1O (stereo not given)	1	2	-6	20	-16	-2
CCC1OC2(C)OC(=N)C1(C#N)C(C#N)(C#N)C2c1ccccc1 (stereo not given)	1	-5	-2	47*	/	-1
O=C(NCc1ccccc1)c1cccc(COc2cc(Cl)ccc2Cl)c1	-5	2	0	-1	71*	2
O=C(Cn1nnc(-c2ccc(N3CCOCC3)cc2)n1)c1ccc(F)cc1	/	/	/	/	/	-3
O=C(O)/C=C\C(=O)Nc1ccccc1C#Cc1ccccc1	8	0	16	-1	56*	6
CC(C)C[C@@H](CN1CCC[C@H]1CN1C(=O)C(=O)NC[C@@H]1Cc1ccc(O)cc1)N1C[C@H](Cc2ccc(O)cc2)N(CC2CCCCCC2)C(=O)C1=O	/	29	/	21	/	-1
COc1ccc(-c2csc(NC(=O)c3cccc(N4C(=O)CCC4=O)c3)n2)cc1OC	1	2	-6	11	11	-5
CCCCOP(=O)(OCCCC)C(Nc1ccccc1)c1ccc2c(c1)OCO2 (stereo not given)	14*	-3	5	8	/	-2
C[C@H]1CN([C@@H](C)CO)C(=O)c2cccc(NC(=O)Nc3cccc4ccccc34)c2O[C@@H]1CN(C)S(C)(=O)=O	/	/	/	/	4	/
CN(C(=O)c1cccc(COc2ccc(Cl)cc2Cl)c1)c1ccccc1	1	-1	-9	17	72*	2
O=C(O)COc1ccccc1C(Nc1ccccn1)c1cc(Cl)c2cccnc2c1O (stereo not given)	-2	38*	1	7	/	0
Clc1cccc(Cc2c(-c3cccc(Cl)c3)nc3ccc(Br)cn23)c1	/	16	/	6	27	6
COc1ccc(O)c(/C=N/NC(=O)c2cccc(N3CCCC3=O)c2)c1	4	0	21	-4	6	-3
Cc1ccc(C(=O)NCc2ccc3c(c2)OCO3)o1	1	-5	-1	8	-6	-1
Cc1ccc2nc(/C(C#N)=C\c3ccc(N4CCCCC4)c([N+](=O)[O-])c3)[nH]c2c1	-1	39*	-3	7	/	0
CCn1nnnc1SCC(=O)NCc1ccc2c(c1)OCO2	-1	1	-9	0	4	0
O=C(NCC1CCCO1)c1cccc2ccccc12 (stereo not given)	-2	4	14	0	2	0
